Experimental data taken from PubChem BioAssay (EPA / NIEHS).
Values joined by “and” are separate entries in the source; they are usually repeats but may differ in a detail not shown here. Identical values can stand only once. Inconclusive results are not listed. Active and inactive are the calls of the source. The calls were made as follows, unless noted: active = hit-call score of the fitted dose curve at least 0.9, where 1 is the maximum; inconclusive = response in the unintended direction; inactive = score below 0.9.

Legend:
[1] = TOX21_p53_BLA_p2_viability: Viability Assessment in the Tox21 HCT-116 p53 Agonism Beta-lactamase Assay, Phase 2 (AID 2283591);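 also: actives lower the ATP signal meaning cytotoxicity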
In short: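 HCT116 p53-bla cells, 4000/well, dosed after 5 h plating (217-fold dilution of DMSO stocks) and incubated 16 h at 37C. Viability taken as cellular ATP by CellTiter-Glo luminescence after 30 min RT; signal loss marks cytotoxicity.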

[2] = TOX21_p53_BLA_p3_viability: Viability Assessment in the Tox21 HCT-116 p53 Agonism Beta-lactamase Assay, Phase 3 (AID 2283593);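 also: cells exposed to compound for 16 h before reading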
In short: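 HCT116 cells, 4000/well, dosed 5 h after plating by pin transfer (217-fold dilution from DMSO stock) and incubated 16 h at 37C, 5% CO2. Viability read as ATP luminescence with CellTiter-Glo after 30 min at room temperature.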

[3] = TOX21_p53_BLA_p4_viability: Viability Assessment in the Tox21 HCT-116 p53 Agonism Beta-lactamase Assay, Phase 4 (AID 2283597);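 also: hits lower the luminescence signal meaning cytotoxicity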
In short: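 Compound exposure of HCT116 cells lasts 16 h at 37C, 5% CO2, with DMSO stocks diluted 217-fold. Cellular ATP is then quantified by CellTiter-Glo luminescence after 30 min at room temperature.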

[4] = target: Cellular tumor antigen p53 (Homo sapiens) (UniProt P04637); test: TOX21_p53_BLA_p5_ratio: Tox21 HCT-116 p53 Agonism Beta-lactamase Assay, Ratio, Phase 5 (AID 2283599)
In short: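 HCT-116 p53-bla cells (4000/well) plated 5 h, dosed with compound (217-fold DMSO dilution) for 16 h at 37 C; CCF4-AM substrate 2 h at room temperature. Activity is the 460/530 nm emission ratio (405 nm excitation), fitted in gain-of-signal direction versus DMSO.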

[5] = TOX21_p53_BLA_p5_viability: Viability Assessment in the Tox21 HCT-116 p53 Agonism Beta-lactamase Assay, Phase 5 (AID 2283600)
In short: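 Counter-readout for cytotoxicity: ATP-dependent luminescence from CellTiter-Glo, read in the beta-lactamase wells after 30 min at RT, following a 16 h compound exposure at 37C.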

[6] = target: Cellular tumor antigen p53 (Homo sapiens) (UniProt P04637); test: TOX21_p53_BLA_p4_ratio: Tox21 HCT-116 p53 Agonism Beta-lactamase Assay, Ratio, Phase 4 (AID 2283601)
In short: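 HCT-116 p53 beta-lactamase reporter cells (4000/well) preincubated 5 h, then compound (217-fold dilution of DMSO stock) for 16 h at 37C. CCF4-AM substrate added 2 h at room temperature; 460/530 nm emission ratio fitted upward versus DMSO.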

[7] = ACEA_AR_agonist_AUC_viability: ACEA Biosciences xCELLigence Real-Time Cell Analysis on Androgen Receptor Agonism for Viability (AID 2283775)
In short: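 Real-time impedance tracking of 22Rv1 growth, readings every 5 min for 5 h then hourly; area-under-curve viability endpoint at 80 hours, relative to DMSO. Compounds at eight concentrations, 1:4 steps, top 100 uM, n = 2.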

[8] = ACEA_AR_antagonist_AUC_viability: ACEA Biosciences xCELLigence Real-Time Cell Analysis on Androgen Receptor Antagonism for Viability (AID 2283776);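 also: 22Rv1 human prostate cancer cells growing on impedance electrode plates; hits lower the growth signal relative to DMSO meaning cytotoxicity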
In short: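 Viability endpoint from label-free cell-index monitoring: 22Rv1 cultures treated with an eight-point 1:4 dilution series starting at 100 uM final, AUC at 80 h fitted against DMSO.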

[9] = target: Cellular tumor antigen p53 (Homo sapiens) (UniProt P04637); test: TOX21_p53_BLA_p3_ratio: Tox21 HCT-116 p53 Agonism Beta-lactamase Assay, Ratio, Phase 3 (AID 2283596)
In short: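 HCT116 p53-bla cells (4000/well) given compound in DMSO (217-fold dilution) after 5 h, incubated 16 h at 37C. CCF4-AM substrate 2 h at room temperature; 460/530 nm emission ratio, gain fitted against DMSO.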

[10] = system: Thyroperoxidase (TPO), gene 54314; test: CCTE_Simmons_AUR_rTPO: CCTE's Amplex UltraRed Assay for Thyroperoxidase (TPO) Inhibition, Simmons Lab (AID 2283662);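 also: potency for loss of signal meaning inhibition of peroxidase activity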
In short: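 Endpoint is decreased Amplex UltraRed fluorescence after a 30-min, 37C reaction of rat thyroid microsomes with 300 uM H2O2. Eight test concentrations (5 nM–87.5 uM final) in 0.5% DMSO, three biological replicates each.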

[11] = CCTE_Simmons_CellTiterGLO_HEK293T: Viability Assessment in CCTE's Assays for Thyroperoxidase (TPO) Inhibition, Simmons Lab (AID 2283665);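 as to AC50: cells exposed to compound for 24 h before readout; actives reduce ATP signal below DMSO vehicle meaning cytotoxicity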
In short: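 HEK293T cells in DMEM with 1% FBS, dosed 24 h at 37C with 8 concentrations, 5 nM–87.5 uM final, 0.5% DMSO. ATP measured by CellTiter Glo luminescence; loss of signal vs DMSO, three biological replicates.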

[12] = CEETOX_H295R_MTT_cell_viability: Viability Assessment in the CeeTox HT-H295R MTT Assay (AID 2283718; active = hit-call score of the fitted dose curve at least 0.9, where 1 is the maximum; inactive = score below 0.9;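 as to AC50: curve fitted both ways so AC50 may mark viability loss or gain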)
In short: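 Human H295R adrenal cells, prestimulated 48 h with 10 uM forskolin, were exposed 48 h to chemicals in 0.1% DMSO. Viability was measured in the same wells by MTT (0.5 mg/ml, 4 h, 37 C), absorbance 570/650 nm, as percent of controls.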

[13] = target: Luciferin 4-monooxygenase (Photinus pyralis) (UniProt P08659); test: CCTE_Simmons_QuantiLum_inhib_2: CCTE's Firefly Luciferase Inhibition Assay, Simmons Lab (AID 2283767);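 as to AC50: potency for inhibitors that lower luciferase luminescence relative to DMSO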
In short: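 Cell-free recombinant firefly luciferase (5 ng/well) in 200mM potassium phosphate with 1 mg/ml BSA, 30 min at 37C with 8 concentrations from 5 nM to 87.5 uM [final], 0.5% DMSO. Luminescence read after D-luciferin (150uM)/dATP (147uM) reagent injection, pH 7.8; triplicates.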

Chain of Cellular tumor antigen p53 (Homo sapiens) (P04637 whole entry, looked up): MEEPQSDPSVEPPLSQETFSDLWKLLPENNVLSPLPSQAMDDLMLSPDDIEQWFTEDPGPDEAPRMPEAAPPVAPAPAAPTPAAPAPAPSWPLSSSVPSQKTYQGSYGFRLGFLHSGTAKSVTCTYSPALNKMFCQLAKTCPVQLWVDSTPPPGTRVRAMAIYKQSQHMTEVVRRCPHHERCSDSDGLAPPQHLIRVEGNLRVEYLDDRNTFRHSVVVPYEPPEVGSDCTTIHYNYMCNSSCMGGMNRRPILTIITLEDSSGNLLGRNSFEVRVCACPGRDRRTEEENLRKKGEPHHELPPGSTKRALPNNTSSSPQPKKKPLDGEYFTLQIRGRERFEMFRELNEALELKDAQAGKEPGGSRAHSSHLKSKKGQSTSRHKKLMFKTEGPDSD
Chain of Luciferin 4-monooxygenase (Photinus pyralis) (P08659 whole entry, looked up): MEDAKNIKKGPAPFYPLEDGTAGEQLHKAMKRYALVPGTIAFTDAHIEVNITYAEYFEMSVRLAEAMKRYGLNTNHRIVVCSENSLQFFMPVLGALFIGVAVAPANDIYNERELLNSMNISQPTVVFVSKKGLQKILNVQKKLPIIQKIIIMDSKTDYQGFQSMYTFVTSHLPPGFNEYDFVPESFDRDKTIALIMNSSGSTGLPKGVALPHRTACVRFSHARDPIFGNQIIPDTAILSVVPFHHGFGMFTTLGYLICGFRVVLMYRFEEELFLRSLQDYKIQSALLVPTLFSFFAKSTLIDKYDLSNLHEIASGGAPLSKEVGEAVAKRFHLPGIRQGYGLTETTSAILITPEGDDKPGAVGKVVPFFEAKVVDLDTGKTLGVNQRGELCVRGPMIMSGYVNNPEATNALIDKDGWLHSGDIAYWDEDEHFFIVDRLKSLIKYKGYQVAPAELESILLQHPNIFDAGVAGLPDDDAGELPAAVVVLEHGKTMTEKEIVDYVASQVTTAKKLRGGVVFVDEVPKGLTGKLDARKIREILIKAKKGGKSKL

Compound: CNC(=S)NC
- outcome [1]: inactive
- outcome [2]: inactive
- AC50 [3]: 46.1 µM (active)
- outcome [4]: inactive
- outcome [5]: inactive
- outcome [6]: inactive
- outcome [7]: inactive
- outcome [8]: inactive

Compound: CC(Cc1ccc(O)c(O)c1)C(C)Cc1ccc(O)c(O)c1 (stereo not given)
- AC50 [1]: 63.6 µM (active)
- AC50 [2]: 86.7 µM (active)
- AC50 [9]: 75.1 µM (active)
- AC50 [3]: 46.1 µM (active)
- AC50 [4]: 81.3 µM (active)
- outcome [5]: inactive
- AC50 [6]: 75.5 µM (active)
- AC50 [10]: 0.55 µM (active)
- AC50 [11]: 87 µM (active)
- AC50 [12]: 37.4 µM (active)
- AC50 [13]: 16.1 µM (active)
- outcome [7]: inactive
- outcome [8]: inactive

Compound: C#C[C@]1(O)CC[C@H]2[C@@H]3CCc4cc(OC)ccc4[C@H]3CC[C@@]21C
- outcome [1]: inactive
- outcome [2]: inactive
- outcome [9]: inactive
- outcome [3]: inactive
- outcome [4]: inactive
- outcome [5]: inactive
- outcome [6]: inactive
- AC50 [12]: 44 µM (active)
- outcome [7]: inactive
- outcome [8]: inactive

Compound: CC/C=C\CCOC(C)=O
- outcome [1]: inactive
- outcome [2]: inactive
- outcome [9]: inactive
- outcome [4]: inactive
- outcome [6]: inactive
- outcome [7]: inactive
- outcome [8]: inactive

Compound: CCN(CC)c1ccc2c(C)cc(=O)oc2c1
- outcome [1]: inactive
- outcome [2]: inactive
- AC50 [9]: 40.9 µM (active) and 38.6 µM (active)
- outcome [3]: inactive
- AC50 [4]: 38.6 µM (active) and 31.6 µM (active)
- outcome [5]: inactive
- AC50 [6]: 41.6 µM (active) and 36 µM (active)

Compound: CCCCCCS
- outcome [12]: inactive

Compound: CC/C=C\CCOC(=O)c1ccccc1
- outcome [9]: inactive
- outcome [3]: inactive
- outcome [4]: inactive
- outcome [6]: inactive

Compound: CCN(Cc1cccc(S(=O)(=O)O)c1)c1ccc(C(=C2C=CC(=[N+](CC)Cc3cccc(S(=O)(=O)O)c3)C=C2)c2ccc(O)cc2S(=O)(=O)[O-])cc1
- AC50 [10]: 19.1 µM (active)
- AC50 [11]: 7.74 µM (active)
- AC50 [13]: 3.86 µM (active)

Compound: CCCCOc1ccc(N)cc1
- outcome [1]: inactive
- outcome [9]: inactive
- outcome [3]: inactive
- outcome [4]: inactive
- outcome [5]: inactive
- AC50 [10]: 0.869 µM (active)
- outcome [11]: inactive
- outcome [13]: inactive

Compound: [Co]
- outcome [7]: inactive

Compound: CN(C)Cc1ccccc1O
- outcome [1]: inactive
- outcome [3]: inactive
- outcome [4]: inactive
- outcome [5]: inactive
- outcome [6]: inactive
- outcome [8]: inactive

Compound: COC(=O)C1CCC(C(=O)OC)CC1 (stereo not given)
- outcome [2]: inactive
- outcome [9]: inactive
- outcome [3]: inactive
- outcome [4]: inactive
- outcome [5]: inactive
- outcome [6]: inactive
- outcome [12]: inactive
- outcome [7]: inactive
- outcome [8]: inactive

Compound: CCCCCCC(C)OC(=O)CCCCC(=O)OC(C)CCCCCC (stereo not given)
- outcome [8]: inactive

Compound: CCCCC(CC)COP(=O)(O)OCC(CC)CCCC (stereo not given)
- outcome [8]: inactive

Compound: CCCCCCOC(=O)c1ccccc1O
- outcome [2]: inactive
- outcome [9]: inactive
- outcome [3]: inactive
- outcome [4]: inactive
- outcome [5]: inactive
- outcome [7]: inactive
- outcome [8]: inactive

Compound: CC(C)OC(=O)c1ccccc1C(=O)OC(C)C
- outcome [12]: inactive
- outcome [7]: inactive
- outcome [8]: inactive

Compound: Cc1cccc(N(C)C)c1
- outcome [12]: inactive

Compound: O=C(OCCOCCOCCOC(=O)c1ccccc1)c1ccccc1
- outcome [1]: inactive
- AC50 [4]: 82.1 µM (active)
- outcome [5]: inactive
- outcome [6]: inactive
- AC50 [8]: 0.195 µM (active)

Compound: CCCCCCCOC(=O)c1ccccc1C(=O)OCCCCCCC
- outcome [12]: inactive

Compound: Cc1cc(C)cc(O)c1
- outcome [1]: inactive
- outcome [9]: inactive
- outcome [4]: inactive
- outcome [6]: inactive
- outcome [8]: inactive

Compound: Nc1ccc(Oc2cccc(Oc3ccc(N)cc3)c2)cc1
- outcome [12]: inactive

Compound: CCC(=O)OCCc1ccccc1
- outcome [9]: inactive
- outcome [4]: inactive
- outcome [5]: inactive
- outcome [6]: inactive

Compound: Nc1ccc(S(=O)(=O)Nc2nccs2)cc1
- outcome [2]: inactive
- outcome [9]: inactive
- outcome [4]: inactive
- outcome [5]: inactive
- outcome [6]: inactive

Compound: Oc1ccc(Nc2ccccc2)cc1
- outcome [2]: inactive
- outcome [9]: inactive
- outcome [4]: inactive
- outcome [6]: inactive

Compound: CC(=O)Nc1ccc(N=Nc2cc(C)ccc2O)cc1
- outcome [12]: inactive

Compound: FC(F)(F)C(F)(F)C(F)(F)C(F)(F)CCI
- outcome [9]: inactive
- outcome [4]: inactive
- outcome [5]: inactive
- outcome [6]: inactive
